Screening data deposited in PubChem BioAssay by National Center for Advancing Translational Sciences (NCATS).
Compounds with a hit are over-represented: about 19% of the library has one in this group of screens.
IL-1B inflam inh: inflammasome signaling inhibition, IL-1 beta readout | 4.7% of 360,000 active | THP-1 LPS/ATP IL-1B secretion, AlphaLISA, 16 h; hits give low values | AID 743279 | activity change, % at 57.5 µM; in the data active means activity change below about -50%; inconclusive means mostly about -30% to -49%; further: on the % scale 0 is the no-effect control and ±100 the full control effect
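THP-1 cells pretreated 1 hr with compounds (up to 57.5 uM final), then stimulated with LPS (250 ng/mL final) plus ATP (1.25 mM final); secreted IL-1B measured by AlphaLISA after 16 hr, decreased signal indicating inhibition.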
TGFb inhibitor: TGF-b pathway inhibition; HepG2 CAGA-GFP TGF-b/SMAD3 reporter, GFP fluorescence, 18 h; TGF-beta stimulated, 500 pg/mL final; AID 588855; 1.2% of 410,000 active; Potency, µM (doses to about 46.1 µM), inactives show at the top dose activity, negative = inhibition, hits mostly inhibitors; further: potency means the concentration at half of the fitted maximal effect; on the % scale 0 is the no-effect control and ±100 the full control effect; nearly all actives have a fitted effect of over 65% in size
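HEPG2 CAGA-GFP cells (1000/well, DMEM with 1% FBS) were pre-incubated 2 h at 37 degrees C, given compound by pin tool, then stimulated with TGF-beta at 500 pg/mL final for 18 h before per-cell GFP fluorescence imaging.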
DT40 TDP1 no CPT: qHTS for Inhibitors of human tyrosyl-DNA phosphodiesterase 1 (TDP1): qHTS in cells in absence of CPT. Potency, µM (highest dose often 46.2 µM), inactives show at the top dose activity change, negative = growth inhibition, most hits filed as inhibitors. 15% of 420,000 active. DT40 Tdp1-/- hTDP1 cells, no CPT, ATP luminescence, 48 h; further: potency means the concentration at half of the fitted maximal effect; on the % scale 0 is the no-effect control and ±100 the full control effect; nearly all actives have a fitted effect of over 55% in size
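DT40 Tdp1-/-;hTDP1 cells, no CPT (DMSO vehicle only), 400 cells/well; compounds pin-transferred; ≥48 hr, 37 °C; CellTiter-Glo 30 min RT dark, luminescence read.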
DT40 TDP1 CPT: DT40-hTDP1 cell growth loss with CPT; chicken DT40 Tdp1-/-;hTDP1 cells + 20 nM CPT, ATP luminescence, 48 h; Potency, µM (highest dose often 46.2 µM), for the others: top-dose activity change, negative = growth inhibition, actives largely listed as inhibitors; 12% of 420,000 active; AID 686979; further: potency means the concentration at half of the fitted maximal effect; on the % scale 0 is the no-effect control and ±100 the full control effect; nearly all actives have a fitted effect of over 55% in size
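Chicken DT40 Tdp1-/- cells complemented with human TDP1, 400 cells/well, exposed to compounds plus 20 nM camptothecin for at least 48 h at 37 C; viability read as ATP content by CellTiter-Glo luminescence.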
ASM inhibitor: human S-ASM enzyme inhibition. Potency, µM (doses to about 57.5 µM), inactives show at the top dose activity change, negative = inhibition, usual class: inhibitors. placental ASM, HMU-PC fluorogenic substrate, 60 min. 0.006% of 340,000 active. P17405; further: potency means the concentration at half of the fitted maximal effect
Target sequence (P17405 47-631 limits assumed): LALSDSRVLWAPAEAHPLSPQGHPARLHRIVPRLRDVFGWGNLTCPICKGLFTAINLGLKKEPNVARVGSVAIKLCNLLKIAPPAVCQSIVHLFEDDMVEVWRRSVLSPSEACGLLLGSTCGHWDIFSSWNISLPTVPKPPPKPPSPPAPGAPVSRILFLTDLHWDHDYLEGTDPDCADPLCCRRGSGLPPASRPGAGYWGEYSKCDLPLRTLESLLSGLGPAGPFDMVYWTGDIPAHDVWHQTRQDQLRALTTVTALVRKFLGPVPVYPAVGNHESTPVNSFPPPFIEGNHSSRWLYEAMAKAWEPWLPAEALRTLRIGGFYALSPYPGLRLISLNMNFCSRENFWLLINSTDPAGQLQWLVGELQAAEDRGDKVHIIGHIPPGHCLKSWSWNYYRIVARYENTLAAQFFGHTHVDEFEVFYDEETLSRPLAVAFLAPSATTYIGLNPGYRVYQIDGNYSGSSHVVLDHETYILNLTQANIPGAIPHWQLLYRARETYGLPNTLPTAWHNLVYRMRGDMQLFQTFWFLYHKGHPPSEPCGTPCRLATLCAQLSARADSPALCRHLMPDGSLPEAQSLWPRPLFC
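Human placenta-derived ASM enzyme was preincubated with compound for 10 minutes at room temperature, then given fluorogenic substrate HMU-PC0 (9 uM final) for 60 minutes at 37 °C; a pH 10 stop preceded fluorescence reading at Ex 386/Em 447 nm.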
HepG2 viability: HepG2 cytotoxicity, counter-screen for TGF-b inhibitors. 0.76% of 410,000 active. HepG2 CAGA-GFP viability, ATP luminescence, 18 h. Potency, µM (series often up to 46.1 µM), without a hit: at the highest dose activity change, negative = cytotoxicity, most hits filed as cytotoxic; further: potency means the concentration at half of the fitted maximal effect
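CellTiter-Glo luminescence gave cytotoxicity after 18 hours at 37 degrees C. The cells were HepG2 CAGA-GFP in 1% FBS DMEM, stimulated with 500 pg/mL TGF-beta after compound addition. %Activity was normalised to no-cell wells (complete cell-killing) and DMSO (no toxicity), and curves were fitted and classified.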
Numbers without * were called inactive; u = inconclusive; x = not tested or not shown; [ ] = another dose, or the depositor's remark. Unless noted, the call rests on the fitted dose curve; in most records, active means well fitted curve in the direction sought with a large enough effect; inconclusive means small, poorly fitted or top-dose-only effect, or another doubt; inactive means no such curve, though single readings can be large; an effect the other way counts as inactive or inconclusive.

SMILES	IL-1B inflam inh	TGFb inhibitor	DT40 TDP1 no CPT	DT40 TDP1 CPT	ASM inhibitor	HepG2 viability
CCOC(=O)c1[nH]c(C)c(CCC(=O)NCc2ccc(OCC)cc2)c1C	x	9.7%	-27.2%	-10.1%	x	-0.8%
CC(C)(C)NC(=O)C(C1CC1)n1c(-c2ccccc2)nc2ccccc21 (stereo unspecified)	17.1	x	8.2µM*	10.3µM*	x	x
COc1ccc(CN2CCOc3ccc(CN4CCCCC4CO)cc3C2)c(OC)c1 (stereo unspecified)	x	x	u	3.8%[9.04 µM]	x	x
COc1ccc(/C=C/C(=O)NCCCNC(=O)/C=C/c2ccc(OC)c(OC)c2)cc1OC	-9.8	2.4%	-10.6%	-0.7%	-1.3%	-29.2%
COC(=O)c1ccc(CSC2=NC[C@@H]3[C@@H]4C(=O)N(Cc5ccccc5)C(=O)[C@@H]4[C@](C)(C(=O)OC)N23)cc1	17.8	-15.4%	16.4µM*	u	1.1%	-0.3%
Clc1cccc(Cc2c(C3CCCCC3)nc3ccc(Br)cn23)c1	20.2	u	u	23.1µM*	x	-32.8%
COc1ccc(NC(=O)CSc2nc3ccccc3n2CC(=O)N2CCCC(C)C2)cc1 (stereo unspecified)	x	0.4%	20.6µM*	u	x	-10.1%
Cc1cc(/C=N/NC(=O)c2ccc(O)cc2)c(C)n1CC(C)C	-53.1*	7.3%	-22.2%	u	-1.1%	-12.7%
CCCCC(C)Sc1nc2c([nH]1)c(=S)n(C)c(=O)n2C (stereo unspecified)	-99.2*	u	5.17µM*	3.66µM*	-7.5%	2.5%
N#C/C(=C\c1ccc(O)cc1)C(=O)NCc1cccc(Cl)c1	-15.8	u	-3.8%	-6.8%	-2.0%	-40.5%
COc1ccc(S(=O)(=O)Nc2cccc(F)c2)cc1C	2.9	-14.4%	-16.7%	-21.6%	-4.3%	-22.8%
COc1ccc(S(=O)(=O)N2Cc3ccccc3CC2C(=O)Nc2ccc(O)cc2)cc1OC (stereo unspecified)	-22.9	10.2%	u	-10.2%	-2.7%	10.9%
CC(=O)Nc1cccc(-c2csc(C(NC(C)=O)c3ccc(F)c(F)c3)n2)c1 (stereo unspecified)	-3.8	9.7%	-22.1%	-11.2%	x	-11.4%
CCc1nc2ccc(C(=O)N3CCN(C(=O)c4ccco4)CC3)cn2c1N(C)C(=O)Nc1ccccc1OC	4.1	-2.2%	-5.6%	-11.4%	x	6.8%
COc1cccc(C(C)(O)c2nc(-c3cc4ccccc4o3)cs2)c1 (stereo unspecified)	62.4	8.91µM*	23.1µM*	16.4µM*	x	-80.0%
Cc1cc(Cl)ccc1Oc1ncnc2onc(C)c12	-4.8	-17.8%	5.5%	-16.3%	3.5%	3.5%
Cc1cc(NCc2ccccn2)n2ncc(-c3ccc(Cl)cc3)c2n1	-2.8	11.2µM*	0.82µM*	0.581µM*	21.3%	-48.7%
O=C(Nc1ccc(F)cc1F)c1cc(S(=O)(=O)N2CCCCC2)c[nH]1	x	13.1%	x	x	x	-18.5%
O=C1N[C@H]2CC=C[C@H]2Nc2ccccc21	-14.7	-1.9%	16.4µM*	13µM*	5.7%	-22.9%
NC(=O)c1ccc[n+](Cc2ccc(-c3ccccc3)cc2)c1	-3.4	-0.8%	-0.9%	0.9%	-3.2%	-5.7%
CCCN1C(=O)c2[nH]nc(-c3cccc(OC)c3)c2C1c1ccccn1 (stereo unspecified)	x	u	20.6µM*	u	x	-10.8%
O=C(Nc1ccc(S(=O)(=O)N2CCOCC2)cc1)c1ccc([N+](=O)[O-])cc1Cl	0.0	-19.5%	u	u	-7.3%	13.3%
Cc1cc(Cl)ccc1NC(=S)NCc1ccc(F)cc1	-56.4*	-5.5%	u	2.8%	-1.1%	-2.6%
CC(C)Oc1cc(F)ccc1-c1cc(C(=O)Nc2ccccc2)[nH]n1	-3.0	61.6%	23.1µM*	u	x	-7.2%
CCC(C(=O)NC1CCCC1)n1c(-c2ccccn2)nc2ccccc21 (stereo unspecified)	28.4	x	8.2µM*	7.31µM*	x	x
SMILES	IL-1B inflam inh	TGFb inhibitor	DT40 TDP1 no CPT	DT40 TDP1 CPT	ASM inhibitor	HepG2 viability
Cn1nnnc1Sc1ncnc2scc(-c3ccc[nH]3)c12	x	u	x	x	-0.6%	-110.8%
O=C(N/N=C\c1ccc(Cl)cc1)C1=NOC2COC3(CCN(c4ccc([N+](=O)[O-])cc4)CC3)OCC12 (stereo unspecified)	0.0	-16.5%	6.51µM*	10.3µM*	-11.5%	-6.7%
CN(C)c1ccc(CCc2ccc(N)cc2)cc1	-4.8	3.4%	-21.9%	11.0%	100.5%	1.2%
COc1ccccc1CNC(=O)CC(C)C	7.3	-3.5%	u	23.1µM*	2.5%	-2.0%
CCC(C)(C)NC(=O)c1cc(C(=O)OC)cc([N+](=O)[O-])c1	15.2	29.4%	14.1%	0.1%	1.3%	-12.2%
CCOc1ccc(C(=O)Nc2ccc(NC(=O)c3ccccc3)c(C)c2)cc1[N+](=O)[O-]	-4.8	-25.3%	u	-5.6%	-0.2%	11.9%
CCOC(=O)c1ccccc1NC(=O)COC(=O)c1ccc(OCC(=O)N2CCOCC2)c(OCC)c1	17.2	6.8%	u	u	-2.3%	2.6%
Nc1cc(Cc2ccccc2)ccc1O	-24.7	-15.7%	u	23.1µM*	3.5%	-2.9%
CC(C)(C)n1cnc2cc(NCc3ccc(Br)cc3)ccc21	u	u	u	u	-5.1%	-32.6%
Cc1ccc(S(=O)(=O)NCc2ccc(C(=O)NCCN(Cc3ccccc3)C(C)C)cc2)cc1	-65.9*	u	16.4µM*	u	-0.3%	-10.7%
COc1ccc2[nH]c3nc(SCc4nnc(-c5ccc(C)cc5)o4)nnc3c2c1	20.8	9.5%	16.4µM*	25.9µM*	-0.4%	-2.2%
Cc1ccc(-n2ncc3c(N4CCN(C)CC4)ncnc32)cc1C	x	16.7%	u	u	x	9.2%
C=CC[C@@H](CC(=O)N[C@@H](CO)Cc1ccccc1)C(=O)N[C@H](COC(=O)[C@@H](CC=C)Cc1ccc(F)cc1)Cc1ccccc1	14.1	-2.6%	u	u	-1.4%	3.3%
COc1ccc(C)cc1NC(=O)C(OC(=O)c1cnccn1)c1ccccc1 (stereo unspecified)	-15.9	-11.4%	4.9%	-1.7%	-1.0%	-28.7%
Cc1ccc(CN2CCCN(Cc3c(C)cc(C)cc3C)S2(=O)=O)cc1	3.3	-13.4%	u	3.8%	-4.3%	-17.0%
